Consider 24 compounds from article PMC11062922 (Nature Chemical Biology, 2023).

Common to all, as to set-up: species or system human, MV4-11 + K-562 + COLO205 + SK-N-BE2 + OVCAR-8
The test system of test [1] is PSMC4. The following applies: read-out: apparent Kd; compound concentrations: 100 nM and 1000 nM (sheet 'Samples'), CATDS: 0.17422831247088; n = 1.
Test [2] has as its system DAPK3. The following applies: read-out: apparent Kd; compound concentrations: 100 nM and 1000 nM (sheet 'Samples'), CATDS: 6.6145961365307402E-3; n = 1.
The subject of test [3] is PGK1. The following applies: read-out: apparent Kd; compound concentrations: 100 nM and 1000 nM (sheet 'Samples'), CATDS: 0.13034020177251299; n = 1.
Test [4] concerns SRC. The following applies: compound concentrations: 100 nM and 1000 nM (sheet 'Samples').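 Note: kinobeads ε competition pulldown from cell lysate, compound preincubated 45 min at 4 °C, bound kinases quantified by LC–MS/MS relative to DMSO control.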
The test system of test [5] is PRKACB. The following applies: compound concentrations:0.3nM, 1nM, 3nM, 10nM, 30nM, 100nM, 300nM, 1000nM,R2:0.87991730549407599,slope:0.899687988537484,EC50 Standard Error, by the legend:Standard error of the EC50 estimation as provided by the drc package.
The subject of test [6] is PRKCB. The note with it: compound concentrations:0.3nM, 1nM, 3nM, 10nM, 30nM, 100nM, 300nM, 1000nM,R2:0.978843793099339,slope:1.0046603573044399,EC50 Standard Error, by the legend:Standard error of the EC50 estimation as provided by the drc package.
Test [7] concerns PRKCD. The note with it: compound concentrations:0.3nM, 1nM, 3nM, 10nM, 30nM, 100nM, 300nM, 1000nM,R2:0.97536342523711195,slope:1.1087330186118201,EC50 Standard Error, by the legend:Standard error of the EC50 estimation as provided by the drc package.
The test system of test [8] is PRKCQ. The note with it: compound concentrations:0.3nM, 1nM, 3nM, 10nM, 30nM, 100nM, 300nM, 1000nM,R2:0.97430848163672201,slope:0.92336588926382501,EC50 Standard Error, by the legend:Standard error of the EC50 estimation as provided by the drc package.
Test [9] relates to NME2;NME2P1. The following applies: read-out: apparent Kd, n = 1.
Test [10] relates to CDC42. The following applies: read-out: apparent Kd, n = 1.
The test system of test [11] is GALK1. The following applies: read-out: apparent Kd, compound concentrations: 100 nM and 1000 nM (sheet 'Samples'), n = 1.
In test [12] the test system is MCM5. The following applies: read-out: apparent Kd, compound concentrations: 100 nM and 1000 nM (sheet 'Samples'), n = 1.
For test [13], the system named is MTHFD1. The following applies: read-out: apparent Kd, compound concentrations: 100 nM and 1000 nM (sheet 'Samples'), n = 1.
In test [14] the test system is RAB5C. The following applies: read-out: apparent Kd, n = 1.
The test system of test [15] is PKM. The note with it: read-out: apparent Kd, n = 1.
The subject of test [16] is ADK. The note with it: read-out: apparent Kd, compound concentrations: 100 nM and 1000 nM (sheet 'Samples'), n = 1.
Test [17] concerns IARS. The note with it: read-out: apparent Kd, compound concentrations: 100 nM and 1000 nM (sheet 'Samples'), n = 1.
In test [18] the test system is EIF2AK1. The note with it: read-out: apparent Kd, n = 1.
The subject of test [19] is PRKACG. The following applies: read-out: apparent Kd, compound concentrations: 100 nM and 1000 nM (sheet 'Samples'), n = 1.
Test [20] concerns NNT. The following applies: read-out: apparent Kd, compound concentrations: 100 nM and 1000 nM (sheet 'Samples'), n = 1.
Where [21] appears, read: compound concentrations:100 nM and 1000 nM (sheet 'Samples').

Like-named read-outs stand apart in the source and are kept apart here.
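Throughout, for EC50: competition pulldown with Kinobeads ε in cell lysates, inhibitor preincubated 45 min at 4 °C, bound kinases quantified by LC–MS/MS against DMSO control.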
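Throughout, for Kd: competition pulldown with Kinobeads ε in cell lysates, inhibitor preincubated 45 min at 4 °C, bound kinases quantified by LC–MS/MS against DMSO control.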

Take `O=C1NC(=O)/C(=C/c2ccc3ncccc3c2)S1` [RO4603632-000]: the potency estimated from few doses in test [1] was 1730 nM.

On to `O=C1N=C(NCCc2ccc(Cl)cc2)S/C1=C\c1ccc2ncccc2c1` [RO4498479-000], for which, in test [2], the potency estimated from few doses was 2110 nM.

As for `COc1cccc2c(-c3ccncc3)c(-c3ccc(F)cc3)nn12` [GW468513X], the potency estimated from few doses in [3] was 62.3 nM.

Take `COc1cc(Nc2ncc3c(C)nc(-c4cc5ccccc5[nH]4)n3n2)cc(OC)c1OC` [GW869516X]: the “Kinobeads Data” value in [4] was “no target”.

Regarding `CCn1c(-c2nonc2N)nc2c(C#CC(C)(C)O)nc(OCCN)cc21.CCn1c(-c2nonc2N)nc2c(C#CC(C)(C)O)nc(OCCN)cc21.Cl.Cl` [GSK902056A], the EC50 is 145 nM in test [5], 410 nM in test [6], 124 nM in [7] and 58.7 nM in [8]. Besides, the Kd was 145 nM in [5] (read-out: apparent Kd), 401 nM in [6] (read-out: apparent Kd), 124 nM in test [7] (read-out: apparent Kd) and 58.7 nM in test [8] (read-out: apparent Kd).

`Cc1cccc(Nc2nc(N[C@H]3CCNC3)ncc2C(N)=O)c1.Cl` [GSK2197149A]: in test [9] (setting [21]), the potency estimated from few doses is 1460 nM.

Regarding `Cl.Cl.NC(CNC(=O)c1cc(Br)c(-c2ccnc3[nH]ccc23)s1)c1ccccc1.NC(CNC(=O)c1cc(Br)c(-c2ccnc3[nH]ccc23)s1)c1ccccc1` (stereo not drawn) [GSK1322949A], the potency estimated from few doses in test [10] (compound concentrations: 100 nM and 1000 nM (sheet 'Samples'), CATDS: 2.9749426965709602E-2) was 1240 nM; in [11] (CATDS: 2.6759379349231501E-2), 1600 nM; in test [12] (CATDS: 2.5853375360702799E-2) it was 1760 nM; in test [13] (CATDS: 2.96394051410106E-2), 1250 nM; in test [14] (compound concentrations: 100 nM and 1000 nM (sheet 'Samples'), CATDS: 2.6344655895194399E-2), 1670 nM.

For `COc1cc(Nc2nccc(-c3cnn4ncccc34)n2)cc(OC)c1` [GW801372X], the potency estimated from few doses in test [12] (CATDS: 1.9115246172466901E-2) was 1390 nM.

Turning to `COc1cc(Nc2nccc(N3CCC(NC(=O)c4cccc(NC(C)=O)c4)C3)n2)cc(OC)c1OC` (stereo not drawn) [GSK1379754A], the potency estimated from few doses in test [15] (compound concentrations: 100 nM and 1000 nM (sheet 'Samples'), CATDS: 8.1586836054847095E-2) is 1900 nM.

Regarding `O=C1N=C(NCc2cccs2)O/C1=C\c1ccc2ncccc2c1` [RO4624208-000], the potency estimated from few doses in [16] (CATDS: 4.98118638137824E-2) was 1390 nM.

For `O=C(O)C(F)(F)F.O=c1[nH]ccc2nc(N[C@@H]3CCNC3)nc(Nc3ccc4c(c3)S(=O)(=O)CC4)c12` [GSK2181306A], the potency estimated from few doses in test [17] (CATDS: 8.0761213761314007E-3) was 1860 nM.

For the compound `CCn1c(-c2cccnc2O)nc2cnccc21` [SB-736715], the potency estimated from few doses in test [18] (compound concentrations: 100 nM and 1000 nM (sheet 'Samples'), CATDS: 1.2624621535744099E-2) is 1920 nM.

As to `Cc1ccccc1-n1ncc(C(=O)c2ccccc2)c1N` [RO1151248-000], in [19] (CATDS: 2.9121921896178699E-2), the potency estimated from few doses was 613 nM.

Consider `CS(=O)(=O)Nc1cccc(-c2ccc3c(NC(=O)C4CC4)n[nH]c3c2)c1` [SB-742864], for which the potency estimated from few doses was 1820 nM in test [11] (CATDS: 0.105390971488214); 1910 nM in [9] (compound concentrations: 100 nM and 1000 nM (sheet 'Samples'), CATDS: 0.103585369709675).

For `CCN(CC)Cc1ccc(Nc2nccc(-c3cnn4ncccc34)n2)cc1` [GW780056X], the potency estimated from few doses in test [13] (CATDS: 2.2377842490129501E-2) was 921 nM.

On to `COc1ccc(-c2cc3c(N)ncnc3o2)cc1` [GW642138X], for which the potency estimated from few doses in test [20] (CATDS: 0.135417913174183) is 1070 nM.

Take `O=C1N=C(NCc2c(Cl)cccc2Cl)S/C1=C\c1ccc2ncccc2c1` [RO4600445-000]: the potency estimated from few doses in test [16] (CATDS: 0.24369856841726101) was 1350 nM.

In the case of `CCn1c(-c2nonc2N)nc2c(C#CC(C)(C)O)nc(O[C@@H](CN)c3ccccc3)cc21.O=C(O)C(F)(F)F` [GSK1007102B], in test [18] (setting [21]), the potency estimated from few doses is 996 nM.

As for `CC(C)Nc1cc(-c2ccc3c(N)n[nH]c3c2)nc(N)n1` [GSK2221681A], in test [10] (setting [21]), the potency estimated from few doses is 1530 nM.

On to `Nc1nc(-c2ccc3c(N)n[nH]c3c2)cc(N2CCCC(NC(=O)c3ccccc3)C2)n1` (stereo not drawn) [GSK2286775B], for which, in test [14] (setting [21]), the potency estimated from few doses is 1520 nM.

For `NS(=O)(=O)c1ccc(N/N=C2\C(=O)Nc3ccc4ncccc4c32)cc1` [GW305178X], the potency estimated from few doses in test [19] (CATDS: 4.9106390332169098E-2) is 1030 nM.

As for `Cl.Cl.NCC(NCc1ccc(-c2ccnc3[nH]ccc23)s1)c1ccccc1.NCC(NCc1ccc(-c2ccnc3[nH]ccc23)s1)c1ccccc1` (stereo not drawn) [GSK1321565A], the potency estimated from few doses in test [15] (setting [21]) is 2050 nM.

As to `Cl.Nc1nc(-c2ccc3c(c2)C(=Cc2cc(Br)c(O)c(Br)c2)C(=O)N3)cs1` [GW407323A], the potency estimated from few doses in test [20] (CATDS: 3.26521392467971E-2) is 987 nM.

For the compound `COc1ccc(Nc2nccc(NCCNC(=O)Nc3cc(C)ccc3C)n2)cc1` [GSK1379899A], in test [17] (CATDS: 4.14736343029877E-2), the potency estimated from few doses is 1920 nM.

As usually defined, the EC50 is the concentration at which the effect is half-maximal.
